# PubChem BioAssay (NCI)
# The panel holds about 83,000 compounds, 20% with a hit somewhere; the sample as a whole holds those more often.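 Cells were grown in 96-well plates and exposed to the test compound at a single concentration for 48 hours; results are reported as percent growth, with values below 10 considered active.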 Values without a mark were called inactive. Calls of active or inactive are those of the source.
# Key:
# Experiment in all cases: NCI-60 one-dose screen, 48 h (100 = growth as untreated, 0 = no growth, -100 = all killed)
# Conditions in all cases: 10 µM unless noted
# SK-MEL-2 melanoma = test system: SK-MEL-2 melanoma
# EKVX NSCLC = test system: EKVX NSCLC
# SN12C renal = test system: SN12C renal
# UO-31 renal = test system: UO-31 renal
# TK-10 renal = test system: TK-10 renal
# ACHN renal = test system: ACHN renal
# CAKI-1 renal = test system: CAKI-1 renal
# A498 renal = test system: A498 renal
# CCRF-CEM leukemia = test system: CCRF-CEM leukemia
# MOLT-4 leukemia = test system: MOLT-4 leukemia
SMILES,growth (SK-MEL-2 melanoma),growth (EKVX NSCLC),growth (SN12C renal),growth (UO-31 renal),growth (TK-10 renal),growth (ACHN renal),growth (CAKI-1 renal),growth (A498 renal),growth (CCRF-CEM leukemia),growth (MOLT-4 leukemia)
C=CC(=O)N1CCN(c2cccc(Oc3nccc(Nc4nnc(-c5ccc(Br)cc5)s4)n3)c2)CC1,54.7%,93.9%,78.7%,66.7%,111%,72.9%,38.9%,79.7%,69.5%,70.6%
Cn1c(=O)cc2c3c(c(NCCCO)ccc31)C(=O)c1ccccc1-2,73.9%,73.2%,46.8%,13.1%,29.1%,25.3%,44.7%,64.2%,48.3%,19.2%
COc1ccc(Nc2ncc(Br)c(NCCCNC(=O)C3CCCC3)n2)cc1,63.6%,47.3%,22%,-30.8% (active),23.3%,19.8%,9.48% (active),54.6%,27.1%,19.5%
COc1ccc(CNc2c3ccccc3nc3ccccc23)cc1,60.1%,49.7%,32.2%,22.1%,49.5%,18.8%,29.3%,10%,39%,9.38% (active)
COc1ccc2cc1Oc1ccc(cc1)C[C@H]1c3c(cc4c(c3Oc3cc5c(cc3OC)CCN(C)[C@@H]5C2)OCO4)CCN1C,69.9%,75.1%,60.3%,60.6%,44.8%,63%,70.8%,32.2%,21%,31.5%
COC1=CC(c2ccc[nH]2)=N/C1=C\c1[nH]c(C)c(C)c1CCC(=O)OCc1ccccc1,-28.9% (active),-22.1% (active),-30% (active),-77.1% (active),-0.0887% (active),-39.5% (active),-23.5% (active),-19.8% (active),0.65% (active),-23.7% (active)
NS(=O)(=O)c1ccc(N=Nc2c(O)n(Cc3ccccc3)c3ccc(Cl)cc23)cc1,98.6%,91.2%,87.3%,81.2%,95%,64.9%,64.4%,78.3%,96.2%,72.2%
CC(=O)/C(=C\c1c(-c2ccccc2)[nH]c2ccccc12)S(C)(=O)=O,59.9%,50.4%,33.4%,51%,42.7%,50.2%,45.6%,31.9%,1.75% (active),-13.5% (active)
CCSc1oc(-c2ccccc2)nc1[P+](c1ccccc1)(c1ccccc1)c1ccccc1,-9.57% (active),11%,3.37% (active),-31.3% (active),24.1%,-5.44% (active),1.2% (active),-32.8% (active),11.1%,1.34% (active)
COc1ccc(-c2cc(-c3ccc(Cl)cc3)c(C#N)c(=O)n2Cc2ccc(C(=O)Nc3ccccc3N)cc2)cc1,79.3%,82.1%,79.1%,40.5%,140%,96.5%,55.8%,84%,42.6%,66.2%
CCCCCOC(=O)c1c(C)[nH]c(/C=C2\N=C(c3ccc[nH]3)C=C2OC)c1C,-71.2% (active),12.5%,3.4% (active),-69.6% (active),4.49% (active),-72.3% (active),-17.3% (active),-21% (active),-13.2% (active),9.58% (active)
COc1ccc(/C=C/C(=O)c2cc3c(N)c(C(=O)Nc4cccc5ccccc45)sc3nc2C)cc1,70.9%,92.4%,87.5%,62.7%,94.2%,71.8%,48.6%,44.2%,33.6%,100%
O=S(=O)(Nc1ccc(F)cc1F)c1ccc(-c2cnc(C3CC3)o2)cc1,36.7%,41.1%,42.9%,40%,67.2%,38.5%,25%,-3.02% (active),19.3%,28.3%
O=c1c2ccccc2n2cnc3ccc(Cl)c1c32,96.5%,62.7%,76.1%,44.8%,49.2%,50.5%,43.1%,54.1%,95.7%,89%
CC1CCN(S(=O)(=O)c2ccc(S(=O)(=O)N3CCCC(c4nc5c(nnn5Cc5cccc(Cl)c5)c(=O)[nH]4)C3)cc2)CC1 (stereo not given),46.9%,69.1%,47.3%,43.1%,71.5%,71.7%,22.2%,38%,15.2%,19.2%
C1CCC([PH+](C2CCCCC2)C2CCCCC2[PH+](C2CCCCC2)C2CCCCC2)CC1.[Au].[CH-]1CCCCC1C1CCCC[N-]1 (stereo not given),-56.6% (active),-77.6% (active),-47.3% (active),-96.3% (active),-58.7% (active),-99.4% (active),-88% (active),-71.1% (active),2.23% (active),-6.51% (active)
COCCOc1cc2ncnc(N3CCN(c4cc(S(C)(=O)=O)c(C)cc4Cl)CC3)c2cc1OCCOC,95.3%,90.4%,87.2%,61.8%,104%,100%,101%,88.2%,89.5%,79.4%
Nc1[nH]n2cc(-c3ccccc3)nc2c1N=Nc1ccc(S(N)(=O)=O)cc1,31.6%,54.6%,20.1%,19.5%,48.4%,8.58% (active),3.86% (active),8.19% (active),19.7%,13.9%
N#Cc1c(-c2ccc(Cl)cc2)c(C#N)c2c(C#N)c(N)nn2c1N,93.1%,68.3%,87.8%,67.1%,83.8%,87.7%,71.6%,78.2%,73.9%,79.4%
CCCCC1=C(P(=O)(O)O)N[C@H](C(=O)O)CS1,103%,90.5%,88.2%,73.5%,94.8%,97.9%,94.1%,100%,96.8%,102%
C[C@@H](CO)[C@@H]1CCC=C2CC[C@]3(C)[C@H](CC[C@@H]4[C@@]5(C)CCCNC(C)(C)[C@@H]5CC[C@]43C)[C@H]21,52.1%,94.5%,67.3%,79.7%,82%,87.2%,47%,76.6%,26.2%,10.3%
COc1ccc(C2=C(Nc3ccc(C(=O)Nc4ccccc4)cc3)C(=O)N(C)C2=O)cc1,85.1%,96.8%,99.2%,71.8%,95.4%,89.9%,80.9%,116%,85.4%,76.7%
